As usually defined, the inhibition is the relative decrease from the control value, in per cent.

Records with an inconclusive call do not appear. Calls of active or inactive are those of the source. Rule as the data show it, unless noted: active = response above about 15%; inactive = the rest.

The nature of experiment [1]: yeast TOR pathway RPL19A-GFP modulators, primary screen, cell-based, S. cerevisiae, multiplex flow cytometry (AID 1862; in the data active = percent of DMSO control GFP below about 86%;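 also: lower values mimic rapamycin by blocking the RPL19A rise seen in DMSO cells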). To be noted: S. cerevisiae RPL19A-GFP strain, flow cytometry fluorescence, 3 h; at 10 µM; stronger effect = lower value. For orientation: In flow cytometry, cells or beads pass a laser one at a time.
Experiment [2] is described as follows: modulators of MEP2-GFP levels in yeast, primary screen, S. cerevisiae, multiplex flow cytometry (AID 1867;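 active = GFP response, as percent of the DMSO control, above the screen-wide mean plus 3 SD, about 139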;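 also: median GFP channel fluorescence of barcode-gated MEP2-GFP cells measured by flow cytometry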). Particulars: S. cerevisiae MEP2-GFP strain, 3 h, at 10 µM, stronger effect = higher value, 100% means same as DMSO wells.
Experiment [3] is described as follows: modulators of CIT2-GFP expression in yeast, primary screen, S. cerevisiae, GFP fusion, multiplex flow cytometry (AID 1870;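 active = percent response above a set limit, the screen-wide mean plus 3 SD, cut at about 130% in these data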;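 also: barcoded CIT2-GFP strain pooled with four other GFP strains with rapamycin as positive control; median GFP fluorescence per well over plate mean of DMSO wells so 100% = DMSO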). Particulars: 3 h, at 10 µM, stronger effect = higher value.
Experiment [4] can be described thus: modulators of LAP4-GFP expression in yeast, primary screen, S. cerevisiae, multiplex flow cytometry (AID 1873;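 active = GFP signal, as percent of the solvent control, above the screen mean plus 3 SD, about 149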). Particulars: 3 h, at 10 µM, stronger effect = higher value.
The nature of experiment [5]: modulators of AGP1-GFP expression in yeast TOR pathway, primary screen, cell-based, multiplex flow cytometry, S. cerevisiae (AID 1887;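 active = GFP signal above the screen-wide mean plus 3 SD, that is over about 124.5% of the solvent control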;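 also: AGP1-GFP fusion strain of S. cerevisiae within a five-strain barcoded multiplex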). Particulars: 3 h, at 10 µM, stronger effect = higher value.
Experiment [6] can be described thus: inhibitors of CD8+ T cell-vesicle binding, pilot screen, LFA-1/ICAM-1 modulator project, MLPCN validation set, flow cytometry (AID 2523;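 active = response below a set limit, under 55% cells CD8-positive and vesicle-bound, and CD8 cells' 90th-percentile brightness under 279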;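 as to vesicle binding response: mean PE anti-B7-1 fluorescence of CD8+ cells relative to row control; 100% = QL9-loaded vesicles with DMSO vehicle in the same plate row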). Particulars: 2C mouse CD8+ T cells, at 7 µM, stronger effect = lower value; double positive events: measured here: CD8+/vesicle+ event percentage.
In experiment [7] the target is Integrin beta-1 (Homo sapiens) + Integrin alpha-4 (Homo sapiens) (UniProt P13612+P05556). The experiment is described as follows: inhibition of HUTS-21 binding to VLA-4, pilot screen, VLA-4 allosteric modulator project, U937 cells, HUTS-21 mAb, flow cytometry, validation set (AID 2674;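 active = inhibition above 50%, about 3 SD of the validation set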;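 also: antibody binding induced by the VLA-4 ligand LDV present at three times its Kd; 0% = LDV ligand with antibody and no compound and 100% = antibody without LDV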). Particulars: HUTS-21 LIBS mAb binding, at 6.7 µM, stronger effect = higher value, binding induced by LDV ligand.
Sequence of Integrin beta-1 (Homo sapiens) + Integrin alpha-4 (Homo sapiens) (P05556 whole entry, looked up): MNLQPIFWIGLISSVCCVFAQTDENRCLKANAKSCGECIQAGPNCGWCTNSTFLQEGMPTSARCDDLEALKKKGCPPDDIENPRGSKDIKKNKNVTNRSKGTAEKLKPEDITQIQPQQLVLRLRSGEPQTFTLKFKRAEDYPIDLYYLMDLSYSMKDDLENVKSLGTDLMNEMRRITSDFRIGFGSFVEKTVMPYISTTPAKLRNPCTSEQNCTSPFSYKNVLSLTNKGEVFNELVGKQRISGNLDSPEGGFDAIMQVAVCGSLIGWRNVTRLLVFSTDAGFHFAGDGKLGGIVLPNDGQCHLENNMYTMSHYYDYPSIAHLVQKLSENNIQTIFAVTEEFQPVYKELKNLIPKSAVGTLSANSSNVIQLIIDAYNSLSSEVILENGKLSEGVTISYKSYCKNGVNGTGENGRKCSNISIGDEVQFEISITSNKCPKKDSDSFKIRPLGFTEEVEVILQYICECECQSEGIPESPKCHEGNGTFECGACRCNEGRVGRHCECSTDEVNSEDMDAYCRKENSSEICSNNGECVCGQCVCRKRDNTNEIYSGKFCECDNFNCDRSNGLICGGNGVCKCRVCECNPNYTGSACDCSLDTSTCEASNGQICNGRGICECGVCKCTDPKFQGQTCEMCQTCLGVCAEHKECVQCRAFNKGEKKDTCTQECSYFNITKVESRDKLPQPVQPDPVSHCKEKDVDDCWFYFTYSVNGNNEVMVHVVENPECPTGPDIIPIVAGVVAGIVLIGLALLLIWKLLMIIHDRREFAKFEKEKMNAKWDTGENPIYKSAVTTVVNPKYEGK
Sequence of Integrin beta-1 (Homo sapiens) + Integrin alpha-4 (Homo sapiens) (P13612 whole entry, looked up): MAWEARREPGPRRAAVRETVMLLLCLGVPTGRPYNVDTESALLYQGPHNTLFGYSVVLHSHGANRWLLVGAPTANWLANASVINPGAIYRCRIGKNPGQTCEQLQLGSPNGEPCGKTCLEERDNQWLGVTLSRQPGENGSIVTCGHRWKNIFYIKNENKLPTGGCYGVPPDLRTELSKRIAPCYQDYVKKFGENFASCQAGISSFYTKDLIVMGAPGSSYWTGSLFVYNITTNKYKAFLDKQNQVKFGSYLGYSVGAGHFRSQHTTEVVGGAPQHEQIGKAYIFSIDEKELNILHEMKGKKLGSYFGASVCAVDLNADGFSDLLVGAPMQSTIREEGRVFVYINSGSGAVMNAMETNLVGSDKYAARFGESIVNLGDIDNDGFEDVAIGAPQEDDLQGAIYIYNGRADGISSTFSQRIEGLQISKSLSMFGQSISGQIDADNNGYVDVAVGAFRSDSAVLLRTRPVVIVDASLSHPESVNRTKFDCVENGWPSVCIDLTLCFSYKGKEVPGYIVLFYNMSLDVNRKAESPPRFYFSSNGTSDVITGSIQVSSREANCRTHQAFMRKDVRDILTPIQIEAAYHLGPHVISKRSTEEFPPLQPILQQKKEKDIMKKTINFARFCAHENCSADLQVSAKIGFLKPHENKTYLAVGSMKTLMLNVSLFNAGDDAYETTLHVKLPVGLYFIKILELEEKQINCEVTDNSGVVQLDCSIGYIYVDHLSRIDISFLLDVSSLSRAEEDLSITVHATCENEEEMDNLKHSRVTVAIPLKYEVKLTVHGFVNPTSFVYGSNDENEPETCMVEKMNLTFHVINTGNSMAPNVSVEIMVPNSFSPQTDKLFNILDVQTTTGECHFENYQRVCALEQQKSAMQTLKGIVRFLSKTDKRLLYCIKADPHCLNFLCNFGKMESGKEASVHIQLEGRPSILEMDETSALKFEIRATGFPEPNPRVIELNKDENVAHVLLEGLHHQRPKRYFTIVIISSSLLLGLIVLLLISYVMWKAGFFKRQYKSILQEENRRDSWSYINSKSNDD

Experiment [8] is described as follows: superoxide lowering in aged yeast cells, pilot screen, validation compound set (AID 2706;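 active = superoxide response below 65% of plate, a cut near 3 SD across the whole screen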;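 also: yeast exposed to compound for one week at 30 degrees C before staining; 100% = mean of all compound wells on the same plate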). Particulars: S. cerevisiae aging, superoxide DHE fluorescence; at 10 µM; stronger effect = lower value.
The target in experiment [9] is Beta-adrenergic receptor kinase 1 (Homo sapiens) (UniProt P25098). The experiment is described as follows: GRK2 binders displacing RNA aptamer, biochemical, validation, human GRK2, bead flow cytometry (AID 488806;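 active = aptamer binding inhibition above 30%, about 3 SD of noise from non-fluorescent compounds; inactive = inhibition at or below 30%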). To be noted: bead-bound GRK2, FAM-aptamer displacement, at 10 µM, stronger effect = higher value.
Sequence of Beta-adrenergic receptor kinase 1 (Homo sapiens) (P25098 whole entry, looked up): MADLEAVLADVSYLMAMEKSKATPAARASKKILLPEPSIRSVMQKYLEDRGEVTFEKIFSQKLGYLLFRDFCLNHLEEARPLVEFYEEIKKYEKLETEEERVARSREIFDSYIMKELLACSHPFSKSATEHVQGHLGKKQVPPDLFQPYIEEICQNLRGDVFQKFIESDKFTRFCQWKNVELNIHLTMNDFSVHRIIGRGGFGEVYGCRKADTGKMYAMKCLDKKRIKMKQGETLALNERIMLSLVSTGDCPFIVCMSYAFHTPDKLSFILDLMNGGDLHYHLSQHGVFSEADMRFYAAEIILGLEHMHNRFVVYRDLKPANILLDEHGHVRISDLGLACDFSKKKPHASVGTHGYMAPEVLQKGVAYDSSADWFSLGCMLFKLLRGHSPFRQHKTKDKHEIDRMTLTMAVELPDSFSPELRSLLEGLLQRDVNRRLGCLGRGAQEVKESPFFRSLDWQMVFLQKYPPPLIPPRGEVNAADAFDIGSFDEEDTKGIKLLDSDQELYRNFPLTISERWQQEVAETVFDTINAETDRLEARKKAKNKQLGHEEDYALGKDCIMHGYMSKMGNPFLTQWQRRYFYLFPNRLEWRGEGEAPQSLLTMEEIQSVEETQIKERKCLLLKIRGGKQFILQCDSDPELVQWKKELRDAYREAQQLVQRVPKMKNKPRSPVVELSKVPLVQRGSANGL
Experiment [10] deals with Beta-2 adrenergic receptor (Homo sapiens) (UniProt P07550). As to the kind of experiment: beta2AR agonists driving receptor internalization, pilot screen, cell-based, FAP fluorogen, flow cytometry, validation set (AID 504459;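 active = percent response above 42, roughly 3 SD of non-fluorescent test compounds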;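 also: agonist-driven loss of surface beta2AR via internalization measured by FAP dye flow cytometry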). To be noted: Am2.2-beta2AR cells, FAP surface receptor flow cytometry; at 10 µM; stronger effect = higher value.
Sequence of Beta-2 adrenergic receptor (Homo sapiens) (P07550 whole entry, looked up): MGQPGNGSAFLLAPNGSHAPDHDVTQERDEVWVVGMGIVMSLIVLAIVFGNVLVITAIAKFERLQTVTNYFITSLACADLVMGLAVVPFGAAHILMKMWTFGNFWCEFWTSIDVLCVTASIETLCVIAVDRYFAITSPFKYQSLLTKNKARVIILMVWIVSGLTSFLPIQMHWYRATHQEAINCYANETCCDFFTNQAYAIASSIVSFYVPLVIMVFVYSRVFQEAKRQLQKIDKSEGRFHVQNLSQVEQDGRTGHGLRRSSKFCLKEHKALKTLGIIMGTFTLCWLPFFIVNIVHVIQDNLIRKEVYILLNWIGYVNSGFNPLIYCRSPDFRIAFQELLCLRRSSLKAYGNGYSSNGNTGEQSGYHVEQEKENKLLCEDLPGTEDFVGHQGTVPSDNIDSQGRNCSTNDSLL
Experiment [11] deals with AP-2 complex subunit beta (Homo sapiens) (UniProt P63010). As to the kind of experiment: inhibitors of arrestin peptide binding to AP2, pilot screen, biochemical, validation set, GST-AP2 beads, flow cytometry (AID 504541;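 active = inhibition above 54%, about 3 SD of non-fluorescent compounds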;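 also: AP2 carries R879A mutation and is captured from E. coli lysate; bead-bound FITC arrestin peptide fluorescence measuring arrestin peptide binding to AP2; 0% = DMSO wells and 100% = excess unlabeled arrestin peptide control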). Particulars: FITC arrestin peptide, at 10 µM, stronger effect = higher value, AP2 beta2 appendage fragment, R879A mutant.
Sequence of AP-2 complex subunit beta (Homo sapiens) (P63010 whole entry, looked up, the tested form may be a part, one chain of several): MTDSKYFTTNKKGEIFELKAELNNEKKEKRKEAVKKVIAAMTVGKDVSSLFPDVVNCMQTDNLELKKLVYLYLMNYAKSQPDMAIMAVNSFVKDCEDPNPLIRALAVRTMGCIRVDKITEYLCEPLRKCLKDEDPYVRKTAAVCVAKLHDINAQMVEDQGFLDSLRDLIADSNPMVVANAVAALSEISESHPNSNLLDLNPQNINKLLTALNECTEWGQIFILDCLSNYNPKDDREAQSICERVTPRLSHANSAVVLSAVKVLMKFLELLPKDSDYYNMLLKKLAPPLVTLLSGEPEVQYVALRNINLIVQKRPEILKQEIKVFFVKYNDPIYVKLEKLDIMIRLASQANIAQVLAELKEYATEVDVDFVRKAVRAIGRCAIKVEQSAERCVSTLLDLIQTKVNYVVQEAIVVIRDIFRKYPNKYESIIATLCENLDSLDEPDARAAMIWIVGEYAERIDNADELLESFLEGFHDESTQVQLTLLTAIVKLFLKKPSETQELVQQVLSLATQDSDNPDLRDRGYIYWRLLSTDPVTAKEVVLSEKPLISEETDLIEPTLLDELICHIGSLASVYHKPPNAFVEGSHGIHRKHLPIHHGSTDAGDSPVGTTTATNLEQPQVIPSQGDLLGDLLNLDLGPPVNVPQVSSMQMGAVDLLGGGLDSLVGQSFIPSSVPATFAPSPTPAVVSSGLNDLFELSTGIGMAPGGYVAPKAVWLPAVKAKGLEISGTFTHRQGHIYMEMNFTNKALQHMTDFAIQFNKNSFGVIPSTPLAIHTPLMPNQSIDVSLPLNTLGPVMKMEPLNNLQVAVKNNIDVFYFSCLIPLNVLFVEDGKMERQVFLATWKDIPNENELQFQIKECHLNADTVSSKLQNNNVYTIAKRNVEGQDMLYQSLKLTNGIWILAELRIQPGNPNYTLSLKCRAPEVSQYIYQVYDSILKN
Experiment [12] in a line: yeast V-ATPase proton transport modulators, S. cerevisiae, pHLuorin, HTS validation (AID 504600).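 Also: plate controls were DMSO for no effect and reference compound for full effect.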 Particulars: S. cerevisiae pHLuorin cytosolic pH, at 10 µM, stronger effect = higher value.
Experiment [13] has as its system anti-desmoglein-3 scFv antibody binding to human DSG3. As to the kind of experiment: inhibitors of anti-DSG3 scFv binding to DSG3, pilot screen, biochemical, validation compound set, bead-based, flow cytometry (AID 588368;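 active = binding below the plate cutoff, the plate median minus 3 SD, with a reading above zero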;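 also: signal is the median channel fluorescence of bead-bound GFP antibody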). Particulars: Protein G beads, DSG3-Fc, scFv-GFP binding, at 10 µM, stronger effect = lower value.
Experiment [14] is described as follows: inhibitors of fungal efflux pumps CDR1, CDR2, MDR1, pilot screen, validation compound set, multiplex, phenotypic (AID 588506;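 active = efflux inhibition above 0.42, the validation set average plus 4 SD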;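 also: Nile Red retained in cells so higher fluorescence means more efflux inhibition; 0 = negative control wells and 1 = enniatin B 25 µM full block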). Particulars: S. cerevisiae pump-expressing triplex, Nile Red efflux flow cytometry; at 10 µM; stronger effect = higher value; the pumps come from Candida albicans.
The target of experiment [15] is ATP-binding cassette sub-family B member 6 (Homo sapiens) (UniProt Q9NP58). As to the kind of experiment: ABCB6 transporter inhibitors, pilot screen, K562-ABCB6 cells, flow cytometry, validation set (AID 588550;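 active = inhibition above the screen-wide mean plus 3 SD, about 51%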;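 also: 0% = DMSO wells and 100% = benzethonium chloride 70 µM positive control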). Particulars: K562-ABCB6 porphyrin accumulation, 1 h, at 10 µM, stronger effect = higher value.
Sequence of ATP-binding cassette sub-family B member 6 (Homo sapiens) (Q9NP58 whole entry, looked up): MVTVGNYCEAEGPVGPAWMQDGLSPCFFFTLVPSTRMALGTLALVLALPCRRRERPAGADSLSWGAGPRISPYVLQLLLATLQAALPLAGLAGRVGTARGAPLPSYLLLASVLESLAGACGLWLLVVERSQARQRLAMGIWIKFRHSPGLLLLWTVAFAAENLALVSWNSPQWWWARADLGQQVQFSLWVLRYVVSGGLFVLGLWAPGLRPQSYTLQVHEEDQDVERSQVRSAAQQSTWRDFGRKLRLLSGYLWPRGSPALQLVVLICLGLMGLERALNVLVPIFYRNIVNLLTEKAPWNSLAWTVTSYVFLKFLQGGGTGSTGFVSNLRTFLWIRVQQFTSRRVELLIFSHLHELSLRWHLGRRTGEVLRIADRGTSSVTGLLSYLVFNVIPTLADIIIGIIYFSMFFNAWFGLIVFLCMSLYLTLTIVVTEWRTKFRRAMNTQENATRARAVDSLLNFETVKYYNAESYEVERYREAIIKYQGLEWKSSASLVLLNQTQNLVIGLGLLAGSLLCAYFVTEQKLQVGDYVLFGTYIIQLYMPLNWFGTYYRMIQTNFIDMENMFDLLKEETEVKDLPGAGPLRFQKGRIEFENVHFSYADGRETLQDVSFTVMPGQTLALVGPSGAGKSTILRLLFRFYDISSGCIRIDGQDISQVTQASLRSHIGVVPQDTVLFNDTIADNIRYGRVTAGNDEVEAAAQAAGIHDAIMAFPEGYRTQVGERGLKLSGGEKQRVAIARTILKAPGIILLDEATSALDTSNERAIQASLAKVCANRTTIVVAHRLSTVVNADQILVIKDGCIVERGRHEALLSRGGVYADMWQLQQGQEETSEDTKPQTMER
The nature of experiment [16]: promoters of myeloid differentiation in arrested cells, primary screen, cell-based, GFP/MAC1 double positive, flow cytometry, validation set (AID 588685;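 active = differentiation response of at least 50%, scaled between solvent and reference control, from cells with both markers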;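 also: compound exposure lasts four days before antibody staining and flow analysis; 0% = DMSO wells and 100% = 5 µM fulvestrant positive control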). To be noted: ER-HoxA9 marrow cells, stronger effect = higher value, normalized: vehicle 0, fulvestrant 100.

With `COc1ccc(C2C(C(=O)c3ccco3)=C(O)C(=O)N2CC2CCCO2)cc1` (stereo not given), in experiment [1], the percent of DMSO control GFP was 102% (inactive). Further, the GFP response vs DMSO was 105% (inactive) in [2] and 99.3% (inactive) in experiment [4]. Also, the percent response of DMSO control in [3] is 104% (inactive). Moreover, in experiment [5], the GFP response, % of DMSO is 95.3% (inactive). The same compound returned a double positive events in experiment [6] of 62.9%. Moreover, the vesicle binding response in experiment [6] is 351% (inactive). For the same compound, the inhibition in experiment [7] was -7.72% (inactive); in experiment [11], 25.3% (inactive); in [15], 3% (inactive). Moreover, the superoxide response (% of plate) in experiment [8] is 105% (inactive). In addition, the aptamer binding inhibition in experiment [9] is 3% (inactive). Moreover, the response in experiment [10] was -3.98% (inactive); in experiment [12] it was -4.81% (inactive). Also, the binding (% of control) in [13] was 98.9% (inactive). In addition, the efflux inhibition (fraction of control) in [14] was 0.05 (inactive). The differentiation response in [16] was -5.62% (inactive).
`O=C(NO)c1ccccc1O`: the percent of DMSO control GFP in [1] was 103% (inactive). In addition, the results for the GFP response vs DMSO in experiment [2] and in experiment [4] were 107% (inactive) and 94.8% (inactive), respectively. Further, in experiment [3], the percent response of DMSO control was 105% (inactive). Besides, in [5], the GFP response, % of DMSO is 106% (inactive). This compound also yielded a double positive events in experiment [6] of 63.6%. For the same compound, in experiment [6], the vesicle binding response was 158% (inactive). Moreover, the results for the inhibition in experiment [7], in [11] and in experiment [15] were 8.29% (inactive), 36.8% (inactive) and 9% (inactive), respectively. Also, the superoxide response (% of plate) in experiment [8] is 95.5% (inactive). Also, the aptamer binding inhibition in experiment [9] was 2% (inactive). In addition, the results for the response in experiment [10] and in [12] were -0.56% (inactive) and -8.07% (inactive), respectively. The binding (% of control) in experiment [13] is 98.8% (inactive). In addition, in [14], the efflux inhibition (fraction of control) was 0.03 (inactive). Further, the differentiation response in experiment [16] was -13.3% (inactive).
As for `CC(=O)Nc1ccc(CN2CCN(C3CCCCC3)C(CCO)C2)cc1` (stereo not given), in experiment [1], the percent of DMSO control GFP is 102% (inactive). Also, the results for the GFP response vs DMSO in experiment [2] and in experiment [4] were 104% (inactive) and 114% (inactive), respectively. Moreover, in [3], the percent response of DMSO control is 101% (inactive). Further, the GFP response, % of DMSO in experiment [5] was 120% (inactive). Moreover, in experiment [6], the double positive events amounted to 62.8%. For the same compound, the vesicle binding response in experiment [6] was 172% (inactive). Moreover, the values for the inhibition in [7], in [11] and in experiment [15] were -0.27% (inactive), -3.58% (inactive) and 2% (inactive), respectively. The superoxide response (% of plate) in [8] is 102% (inactive). For the same compound, the aptamer binding inhibition in [9] is 0% (inactive). Also, the response in experiment [10] is -18.9% (inactive); in experiment [12] it was -1.9% (inactive). The binding (% of control) in [13] was 111% (inactive). The efflux inhibition (fraction of control) in experiment [14] is 0.12 (inactive). For the same compound, the differentiation response in [16] is -10.9% (inactive).
In the case of `COc1ccc(C2OC(=O)Cc3cc(OC)c(OC)cc32)cc1` (stereo not given), in experiment [1], the percent of DMSO control GFP was 90.6% (inactive). In addition, the GFP response vs DMSO in experiment [2] is 127% (inactive); in experiment [4], 82.5% (inactive). Further, in experiment [3], the percent response of DMSO control is 91.3% (inactive). Also, in [5], the GFP response, % of DMSO is 88% (inactive). This compound also gave a double positive events in [6] of 63.4%. In experiment [6], the vesicle binding response was 177% (inactive). Moreover, the results for the inhibition in experiment [7], in experiment [11] and in experiment [15] were -6.15% (inactive), -4.51% (inactive) and 7% (inactive), respectively. The superoxide response (% of plate) in experiment [8] was 94.5% (inactive). Further, the aptamer binding inhibition in experiment [9] was 2% (inactive). The response was -3.02% (inactive) in [10] and -1.1% (inactive) in experiment [12]. Also, the binding (% of control) in [13] is 103% (inactive). Besides, the efflux inhibition (fraction of control) in experiment [14] is -0.38 (inactive). Further, the differentiation response in [16] was 3.28% (inactive).
As for `COc1cc(C(=O)Nc2cccc(-c3nnc(-c4ccco4)o3)c2)ccc1OC(C)=O`, in experiment [1], the percent of DMSO control GFP is 103% (inactive). Moreover, the GFP response vs DMSO in experiment [2] is 103% (inactive); in [4], 109% (inactive). Also, in experiment [3], the percent response of DMSO control is 104% (inactive). Moreover, the GFP response, % of DMSO in experiment [5] was 107% (inactive). In addition, in [6], the double positive events was determined as 52.3%. The vesicle binding response in experiment [6] is 52.3% (active). Also, the inhibition is 12.5% (inactive) in experiment [7], 64.4% (active) in [11] and -5% (inactive) in [15]. In experiment [8], the superoxide response (% of plate) was 109% (inactive). The aptamer binding inhibition in [9] was 5% (inactive). Further, the response in experiment [10] is 3.82% (inactive); in [12] it was 2.66% (inactive). In addition, the binding (% of control) in experiment [13] was 106% (inactive). Moreover, the efflux inhibition (fraction of control) in experiment [14] is 0.17 (inactive). Besides, in experiment [16], the differentiation response was -10.9% (inactive).

The values above are taken from PubChem BioAssay.
